High-throughput results (PubChem BioAssay)
Rows were chosen to be rich in hits. Some 1.1% of all compounds tested hit in one or more screens of this group.
MOR-DOR inv ag = inverse agonist of human OPRM1-OPRD1 heterodimerization; P35372+P41143; cell-based MOR-DOR heterodimer luminescence, inverse agonism; inhibition, % at 9.3 µM; 340,000 tested, 0.21% active; AID 504357; in the data active = inhibition above about 22%, passing the limit was not always enough;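 note: 0% = cells with DMSO and 100% = wells without cells with DMSO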
MOR-DOR ag-1 = OPRM1-OPRD1 heterodimerization agonism | cells, luminescence | P35372+P41143 | activation, % at 9.3 µM | 340,000 tested, 0.3% active;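 note: 0% = vehicle-treated cells and 100% = reference agonist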
HTR5A inv ctr = counter-screen for OPRM1-OPRD1 inverse agonists: human HTR5A inverse agonism; HTR5A cell line, luminescence; 340,000 tested, 0.083% active; AID 504634; inhibition, % at 9.3 µM; in the data active = inhibition mostly above about 23%, no sharp cut-off; inactive = mostly below about 18%;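 note: 0% = cells with DMSO and 100% = no-cell wells with DMSO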
Target sequence (P47898 whole entry, looked up): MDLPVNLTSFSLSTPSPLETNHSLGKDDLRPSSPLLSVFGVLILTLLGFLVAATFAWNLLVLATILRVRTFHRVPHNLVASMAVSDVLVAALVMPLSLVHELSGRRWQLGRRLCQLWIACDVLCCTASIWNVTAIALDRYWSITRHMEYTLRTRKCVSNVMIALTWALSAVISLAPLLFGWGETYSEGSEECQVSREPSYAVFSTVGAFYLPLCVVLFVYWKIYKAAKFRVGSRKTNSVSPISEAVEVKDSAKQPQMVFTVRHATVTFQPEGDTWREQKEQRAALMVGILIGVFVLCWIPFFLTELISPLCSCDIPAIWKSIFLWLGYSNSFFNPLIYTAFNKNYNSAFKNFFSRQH
HTR5A ag = activates human HTR5A in OPRM1-OPRD1 agonist counter-screen; 340,000 tested, 0.61% active; AID 504692; activation, % at 9.3 µM; P47898; HTR5A agonist assay, luminescence, cell-based; in the data active = activation mostly above about 9.5%, no sharp cut-off; inactive = mostly below about 7.6%;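 note: 0% = cells with vehicle only and 100% = reference agonist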
MOR-DOR ag-2 = counter-screen for HTR5A agonists: OPRM1-OPRD1 heterodimerization agonism; shares compounds with HTR5A ag; U2OS counter-screen cells, complementation luminescence, 3 h; activation, % at 9.3 µM; 800 tested, 13% active
HTR5A ag conf = HTR5A (human) agonism, confirmation; shares compounds with HTR5A ag; HTR5A agonist cell assay, luminescence; activation, % at 9.3 µM; 800 tested, 17% active; AID 504915; in the data active = activation above about 17%;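 note: 0% = cells with vehicle only and 100% = full reference agonist response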
* marks the source's active call; other numbers are inactive results. Cut-off read from the data, not from the text of the source, unless noted: active = activation above about 18%; inactive = the rest.

How did O=C1c2ccccc2C(=O)N1CCc1c[nH]c2ccc(O)cc12 do in these assays?
MOR-DOR inv ag: 9.1; MOR-DOR ag-1: -1.9; HTR5A inv ctr: -100.5; HTR5A ag: 23.9*; MOR-DOR ag-2: 2.8; HTR5A ag conf: 4.6

How did Cc1onc(C(=O)N2CCN(c3ccccc3)CC2)c1[N+](=O)[O-] do in these assays?
MOR-DOR inv ag: 17.4; MOR-DOR ag-1: -3.4; HTR5A inv ctr: 3.8; HTR5A ag: 0.2

How did CCCCCCCCOC(=O)CCc1c(C)[nH]c(=S)[nH]c1=O do in these assays?
MOR-DOR inv ag: -30.8; MOR-DOR ag-1: 5.5; HTR5A inv ctr: -61.6; HTR5A ag: 15.2*; MOR-DOR ag-2: 4.0; HTR5A ag conf: 6.6

Results for COc1ccc(C(=O)N/C(=C\c2cccc3ccccc23)C(=O)NCCc2c[nH]c3ccccc23)cc1OC ?
MOR-DOR inv ag: 10.5; MOR-DOR ag-1: -2.5; HTR5A inv ctr: -47.2; HTR5A ag: 18.8*; MOR-DOR ag-2: -0.5; HTR5A ag conf: -0.9

Results for COc1ccc(CC(=O)Nc2cccc(-c3nnc(-c4ccccc4)o3)c2)cc1OC ?
MOR-DOR inv ag: -58.0; MOR-DOR ag-1: 10.3; HTR5A inv ctr: -43.3; HTR5A ag: 16.2*; MOR-DOR ag-2: -2.4; HTR5A ag conf: -3.7

How did Cc1ccc(C(=O)CSc2nc3cccnc3n2C)cc1 do in these assays?
MOR-DOR inv ag: 7.8; MOR-DOR ag-1: -1.3; HTR5A inv ctr: -10.3; HTR5A ag: 3.7

Results for COc1ccccc1CNC(=S)Nc1ccc2nc(N3CCN(C)CC3)cc(C)c2c1 ?
MOR-DOR inv ag: 11.3; MOR-DOR ag-1: -2.1; HTR5A inv ctr: -199.3; HTR5A ag: 69.5*; MOR-DOR ag-2: 1.6; HTR5A ag conf: 70.2*

Results for Cc1ccccc1NS(=O)(=O)c1ccc(NC(=O)CSCc2ccc(Br)cc2)cc1 ?
MOR-DOR inv ag: -31.7; MOR-DOR ag-1: 5.7; HTR5A inv ctr: -14.9; HTR5A ag: 2.0

How did COc1cccc(-c2csc(N3CCN(C(=S)Nc4ccc(Cl)cc4)CC3)n2)c1 do in these assays?
MOR-DOR inv ag: -13.2; MOR-DOR ag-1: 2.3; HTR5A inv ctr: -31.6; HTR5A ag: 12.2

How did O=C(O)c1cc([N+](=O)[O-])ccc1Oc1ccccc1 do in these assays?
MOR-DOR inv ag: 19.1; MOR-DOR ag-1: -4.4; HTR5A inv ctr: -1.8; HTR5A ag: 0.5

How did CCOc1ccc(N(C)C(=O)CCc2nnc3ccc(N4CCCC4)nn23)cc1 do in these assays?
MOR-DOR inv ag: 6.2; MOR-DOR ag-1: -1.2; HTR5A inv ctr: -4.1; HTR5A ag: 3.5

What do the screens show for `COc1ccc(-c2nn(-c3ccccc3)cc2/C=C/C(=O)N(C)CC(=O)Nc2cccc(F)c2)cc1OC`?
MOR-DOR inv ag: -0.7; MOR-DOR ag-1: 0.2; HTR5A inv ctr: 10.8; HTR5A ag: 15.2*; MOR-DOR ag-2: 2.4; HTR5A ag conf: 1.1

What do the screens show for `CC(=O)NC(c1ccc(C)cc1)c1cc(Cl)c2cccnc2c1O` (stereo not drawn)?
MOR-DOR inv ag: 2.6; MOR-DOR ag-1: -0.5; HTR5A inv ctr: 4.3; HTR5A ag: -1.5

How did O=C(NCC(c1ccc(F)cc1)N1CCOCC1)c1cc(F)c(F)c(F)c1F (stereo not drawn) do in these assays?
MOR-DOR inv ag: -14.4; MOR-DOR ag-1: 2.0; HTR5A inv ctr: -1.8; HTR5A ag: 0.7

Results for O=C(O)c1ccc(NS(=O)(=O)c2cc(Cl)ccc2Cl)cc1 ?
MOR-DOR inv ag: 4.5; MOR-DOR ag-1: -1.0; HTR5A inv ctr: -8.5; HTR5A ag: 15.9*; MOR-DOR ag-2: 2.6; HTR5A ag conf: 0.5

What do the screens show for `CC1(OC(=O)CCc2ccccc2)C(=O)C=C2C=C(c3ccc(C#N)cc3)N(CCc3c[nH]c4ccccc34)C=C2C1=O` (stereo not drawn)?
MOR-DOR inv ag: -38.6; MOR-DOR ag-1: 6.9; HTR5A inv ctr: -32.2; HTR5A ag: 20.0*; MOR-DOR ag-2: 4.8; HTR5A ag conf: 6.2

Results for O=C(NCCc1c[nH]c2ccccc12)c1cc([N+](=O)[O-])cc([N+](=O)[O-])c1 ?
MOR-DOR inv ag: -12.9; MOR-DOR ag-1: 2.2; HTR5A inv ctr: -252.3; HTR5A ag: 65.0*; MOR-DOR ag-2: 6.0; HTR5A ag conf: 69.0*

What do the screens show for `COc1ccc([N+](=O)[O-])cc1NC(=O)CN(C)S(=O)(=O)c1ccccc1`?
MOR-DOR inv ag: 9.5; MOR-DOR ag-1: -1.9; HTR5A inv ctr: 11.5; HTR5A ag: -4.3

Results for COc1ccc(S(=O)(=O)N2CCC(C(=O)N3CCCCC3)CC2)cc1 ?
MOR-DOR inv ag: -4.7; MOR-DOR ag-1: 0.8; HTR5A inv ctr: -6.0; HTR5A ag: 2.7
